Measurements published in PubChem BioAssay (NCI).
This is part of a sample that, as a whole, favours compounds with a hit. Of some 83,000 tested, about 20% had one in any assay.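 96-well plates, one dose, 48 hours. Percent growth reported; active if below 10.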 A number with no mark means an inactive call. Calls of active or inactive are those of the source.

System: OVCAR-5 ovarian
Test: NCI-60 one-dose screen, 48 h (100 = growth as untreated, 0 = no growth, -100 = all killed)
Details: 10 µM unless noted

Structure (SMILES) | growth
COc1cc(O)c2c(=O)c3c(CC=C(C)C)cc(OC)c(O)c3oc2c1 | 51.2%
Cc1nc2sc(C(=O)Nc3cccc4ccccc34)c(N)c2cc1C(=O)c1ccccc1 | 32.3%
Cc1cc(C(=O)CCCC(=O)c2cc(C)c(O)c(C)c2)cc(C)c1O | 95.8%
FC(F)(F)c1[nH]ncc1-c1nc2ccc3[nH]ncc3c2c2c1CCCC2 | 9.73% (active)
Nc1ncnc2c1N=C(c1ccc(F)cc1)CC(c1cccc(Nc3ccnc4cc(Cl)ccc34)c1)N2 (stereo not given) | 107%
COC(=O)c1c2c(c(C)[n+]([O-])c1C)C(=O)C(NCc1ccccc1)=CC2=O | 39.5%
COc1cc(C=Nc2oc(-c3ccccc3)c(-c3ccccc3)c2C#N)cc(CN2CCCC2)c1O | 102%
NCCCNc1nc2ccccc2c2c(=O)c3cc(Cl)ccc3sc12 | -11.5% (active)
O=C(/C=C/c1cccc(Oc2ccccc2)c1)c1ccc(Nc2nc(Nc3ccc(F)cc3)nc(Nc3ccc(Cl)cc3)n2)cc1 | 99.5%
CCCCO[C@@H]1C=C2[C@H]3CC(C)(C)C(=O)C[C@]3(C(=O)O[C@@H]3O[C@H](CO[C@@H]4O[C@H](CO)[C@@H](OC5OC(C)C(O)C(O)C5O)[C@H](O)[C@H]4O)[C@@H](O)[C@H](O)[C@H]3O)CC[C@@]2(C)[C@]2(C)CC[C@H]3C(C)(C)C(=O)CC[C@]3(C)[C@@H]12 (stereo not given in full) | 96.1%
COc1ccc2cc(-c3nc4ccc(C)cn4c3NCc3ccco3)c(=O)[nH]c2c1 | 70.8%
c1csc(-c2cn3nc(-c4c[nH]c5ccccc45)sc3n2)c1 | 37.1%
O=C1C=CC2(O)OC/C(=C\c3ccccc3)C(O)=C2C1=O (stereo not given) | 29.3%
C=C1CC[C@@H]2C(C)(C)[C@H](O)CC[C@@]2(C)[C@@H]1COc1ccc2ccc(=O)oc2c1 | 109%
COC(=O)c1c(C)nc(C)c2c1C(=O)C=C(NCc1ccccc1)C2=O | 81.7%
COC(=O)c1ccc2cc(OC)c(OC)cc2c1 | 101%
O=C(c1cccc(N2CCOCC2)n1)c1c[nH]c2ccccc12 | 105%
C=C[C@@]1(C)CC(=O)[C@@H](C(C)(C)c2cn(C)c3ccc(Br)cc23)C[C@@H]1O[Si](C)(C)C(C)(C)C | 106%
COCCOC(C)C(/C=N/NC(N)=S)=N/NC(N)=S (stereo not given) | 97.7%
Cc1cc(N2CCN(CC(=O)Nc3ccc4c(ccn4Cc4ccccc4)c3)CC2)nc(N2CCOCC2)n1 | 97.9%

Structure (SMILES) | growth
COc1ccc(C2CC(c3ccccc3)=NN2C(=O)c2cc(OC)c(OC)c(OC)c2)cc1O (stereo not given) | 60.1%
Cc1ccc(O)c(NC(=O)c2cccc(Nc3ccnc(C(F)(F)F)c3)c2)c1 | 87.1%
Cc1ncc(C(=O)Nc2ccc(CN3CCN(C)CC3)c(C(F)(F)F)c2)cc1C#Cc1cnc(N)c2ccc(C#N)cc12 | -24.7% (active)
Cc1nn(C)c2ncnc(N/N=C/c3cccc(O)c3O)c12 | 41.8%
O=C(O)CC(C(=O)O)/C(=C\c1ccccc1)c1ccccc1 (stereo not given) | 104%
Fc1ccc2[nH]cc(-c3nc(-c4c[nH]c5c(Cl)nccc45)cs3)c2c1 | 99.1%
CCCN(CCSSCCNc1nc(N(C)O)nc(N(C)O)n1)c1nc(N(C)O)nc(N(C)O)n1 | 58%
CCOC(=O)c1cn2ncnc(Oc3ccc(NC(=O)NC4CC4)c(Cl)c3)c2c1C | 108%
COC1C(O)CC(OC2CC(OC3CC(O[C@@H]4C(=O)c5c(cc6cc(OC7CC(OC8CC(O)C(O)C(C)O8)C(O)C(C)O7)c(C)c(O)c6c5O)CC4[C@H](OC)[C@@H](O)C(C)=O)OC(C)C3O)OC(C)C2O)OC1C (stereo not given in full) | 12%
COC12C=C/C(=C(/C(=O)OCc3csc(SC)n3)C(=O)CCCCCCCCC3(OC)C=C/C(=C(/C(=O)OCc4cnc(SC)s4)C(=O)CCCCCCCC1)O3)O2 (stereo not given) | 60%
COc1ccc(/C=C2\CN(C(=O)C(Cl)Cl)C/C(=C\c3ccc(OC)c(OC)c3)C2=O)cc1OC | 10.6%
Cc1c2cnccc2c(C)c2c1c1cc(CO)ccc1n2C | -27.5% (active)
COc1ccc(C=Nc2c(C(=O)Nc3cccc(Cl)c3C)sc3nc(C)c(C(=O)/C=C/c4ccc(OC)cc4)cc23)cc1 | 31.3%
O=[N+]([O-])c1c(O)c(Cl)cc(Cl)c1Cl | 91.6%
CN1CCOCCN(C)Cc2ccc3ccc(cc3c2)CN(C)CCOCCN(C)Cc2ccc3ccc(cc3c2)C1 | 134%
O=C1/C(=C/c2c[nH]c(=O)[nH]c2=O)SC(=S)N1Cc1ccccc1 | 99%
O=Nc1ccc(NC(=O)Nc2ccc([N+](=O)[O-])cc2)cc1 | 122%
N#Cc1nn(-c2cc(=O)[nH]c3ccc(Br)cc23)c(N)c1C#N | 103%
C[C@H](c1nc2ccc(C#N)cc2[nH]1)[C@H]1CC[C@H]2[C@@H]3CCC4=CC(=O)CC[C@]4(C)[C@H]3CC[C@]12C | 85.3%
CCOC(=O)C1=C(c2ccccc2)N=C2N(c3ccccc3)N=C(C(C)=O)N2C1c1ccc(F)cc1 (stereo not given) | 102%
